Measurements from PubChem BioAssay (Tox21).
Inconclusive results are not listed. Activity calls are given as the source filed them. Unless noted, the call rests on the fitted dose curve; in most records, active means well fitted curve in the direction sought with a large enough effect in the repeat runs; inconclusive means weak or mixed curves; inactive means no such curve, though single readings can be large; an effect the other way counts as inactive or inconclusive.

Legend:
[1] = qHTS assay to test for compound auto fluorescence at 535 nm (green) in HEK293 cells (AID 720680)
[2] = qHTS assay to test for compound auto fluorescence at 460 nm (blue) in HEK293 cell free culture (AID 720681)
How it was run: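 Blue fluorescence (Ex 405/Em 460 nm, triamterene-equivalent) was read immediately after pin transfer of compound or DMSO into medium (DMEM, 10% FBS) without cells.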

[3] = qHTS assay to test for compound auto fluorescence at 535 nm (green) in HEK293 cell free culture (AID 720682)
How it was run: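 Using fluorescein as calibrant, autofluorescence was quantified at 485/535 nm in cell-free DMEM containing 10% FBS after pintool addition of compound or vehicle.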

[4] = qHTS assay to test for compound auto fluorescence at 590 nm (red) in HEK293 cell free culture (AID 720683)
How it was run: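 Red-channel autofluorescence of compounds in culture medium (DMEM, 10% FBS), no cells, measured at 540/590 nm. Rose Bengal sodium is the reference fluorophore for equivalence.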

[5] = qHTS assay to test for compound auto fluorescence at 590 nm (red) in HepG2 cell free culture (AID 720684)
How it was run: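 Steps: dispense MEM/10% FBS medium, no cells; pin compound or DMSO vehicle; read red channel, Ex/Em 540/590 nm. Output given as Rose Bengal sodium equivalents.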

[6] = qHTS assay to test for compound auto fluorescence at 460 nm (blue) in HepG2 cell free culture (AID 720685)
How it was run: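 Compound (23 nL) or DMSO pinned into cell-free MEM with 10% FBS; blue fluorescence read at 405/460 nm excitation/emission, expressed as auto-fluorescence equivalency to triamterene.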

[7] = qHTS assay to test for compound auto fluorescence at 535 nm (green) in HepG2 cell free culture (AID 720686)
[8] = qHTS assay to test for compound auto fluorescence at 460 nm (blue) in HepG2 cells (AID 720687)
How it was run: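 Blue-channel autofluorescence (Ex/Em 405/460 nm, triamterene-equivalent) was measured after 1 hr compound exposure at 37 C, 5% CO2. Cells were HepG2, plated overnight at 37 C in MEM plus 10% FBS.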

[9] = target: Glucocorticoid receptor (Homo sapiens) (UniProt P04150); assay: qHTS assay to identify small molecule agonists of the glucocorticoid receptor (GR) signaling pathway (AID 720691; active means well fitted activation curve with a large enough effect in the signal ratio in the repeat runs, not every such curve was filed as active; the % refers to the signal ratio)
Glucocorticoid receptor (Homo sapiens), sequence (P04150 whole entry, looked up): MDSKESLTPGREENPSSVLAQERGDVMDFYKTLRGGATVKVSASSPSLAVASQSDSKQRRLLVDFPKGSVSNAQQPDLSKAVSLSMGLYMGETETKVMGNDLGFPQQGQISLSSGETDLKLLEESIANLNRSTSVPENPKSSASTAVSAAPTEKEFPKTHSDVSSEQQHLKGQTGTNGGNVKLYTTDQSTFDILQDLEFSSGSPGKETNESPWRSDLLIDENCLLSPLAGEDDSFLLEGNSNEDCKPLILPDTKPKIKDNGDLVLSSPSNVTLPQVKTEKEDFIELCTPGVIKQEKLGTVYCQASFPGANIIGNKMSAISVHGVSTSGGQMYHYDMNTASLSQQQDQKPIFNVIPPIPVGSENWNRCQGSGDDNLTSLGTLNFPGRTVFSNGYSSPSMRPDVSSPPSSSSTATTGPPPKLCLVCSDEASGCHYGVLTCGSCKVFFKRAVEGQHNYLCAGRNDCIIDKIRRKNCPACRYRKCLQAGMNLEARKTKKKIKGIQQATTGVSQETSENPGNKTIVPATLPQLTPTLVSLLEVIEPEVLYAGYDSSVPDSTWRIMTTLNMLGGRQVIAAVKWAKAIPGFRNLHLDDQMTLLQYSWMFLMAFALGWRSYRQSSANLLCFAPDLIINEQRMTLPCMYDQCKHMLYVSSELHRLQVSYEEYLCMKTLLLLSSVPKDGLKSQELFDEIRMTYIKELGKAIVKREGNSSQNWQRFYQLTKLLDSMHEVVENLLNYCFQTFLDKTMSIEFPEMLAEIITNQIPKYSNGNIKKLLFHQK
How it was run: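 Reporter read-out: fluorescence intensity following 2 h room-temperature LiveBLAzer B/G FRET substrate loading. Prior step: GR-bla HeLa cells held 4 h, then treated 18 h at 37 C.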

[10] = target: Glucocorticoid receptor (Homo sapiens) (UniProt P04150); assay: qHTS assay to identify small molecule antagonists of the glucocorticoid receptor (GR) signaling pathway (AID 720692; active means well fitted inhibition curve with a large enough effect in the signal ratio in the repeat runs, not every such curve was filed as active; the % refers to the signal ratio)
How it was run: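 Dexamethasone (5 nM final) stimulated a stably integrated GRE-beta-lactamase reporter in HeLa cells during 18 h co-incubation with compounds; signal was quantified as fluorescence intensity of B/G FRET substrate after 2 h.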

[11] = qHTS assay to identify small molecule antagonists of the glucocorticoid receptor (GR) signaling pathway - cell viability counter screen (AID 720693); further: nearly all actives have a fitted effect of over 55% in size
[12] = qHTS assay for identifying genotoxic compounds that show differential cytotoxicity against isogenic chicken DT40 cell lines with known DNA damage response pathways - wild type cell line (AID 743012); further: nearly all actives have a fitted effect of over 60% in size
How it was run: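 Using parental DT40 (300 cells/well), compounds delivered in DMSO incubate 40 h at 37 C/5% CO2. CellTiter-Glo reagent then stands 30 min at room temperature, and luminescence gives cell viability.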

[13] = qHTS assay for identifying genotoxic compounds that show differential cytotoxicity against isogenic chicken DT40 cell lines with known DNA damage response pathways - Rev3 mutant cell line (AID 743014); further: nearly all actives have a fitted effect of over 55% in size
[14] = qHTS assay to identify small molecule antagonists of the androgen receptor (AR) signaling pathway - cell viability counter screen (AID 743033; further: nearly all actives have a fitted effect of over 45% in size)
[15] = qHTS assay to identify small molecule antagonists of the androgen receptor (AR) signaling pathway using the MDA cell line - cell viability counter screen (AID 743041; further: nearly all actives have a fitted effect of over 45% in size)
How it was run: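 Cells were plated at 3,000 per well and left 5 h. Compounds in DMSO were then pinned in, followed by R1881. After 16 h at 37C, CellTiter-Fluor fluorescence gave viability.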

[16] = qHTS assay for identifying genotoxic compounds that show differential cytotoxicity against isogenic chicken DT40 cell lines with known DNA damage response pathways - Rad54/Ku70 mutant cell line (AID 743015); further: nearly all actives have a fitted effect of over 60% in size
[17] = target: Androgen receptor (Homo sapiens) (UniProt P10275); assay: qHTS assay to identify small molecule antagonists of the androgen receptor (AR) signaling pathway (AID 743035; active means well fitted inhibition curve with a large enough effect in the signal ratio in the repeat runs, not every such curve was filed as active; the % refers to the signal ratio)
Androgen receptor (Homo sapiens), sequence (P10275 whole entry, looked up): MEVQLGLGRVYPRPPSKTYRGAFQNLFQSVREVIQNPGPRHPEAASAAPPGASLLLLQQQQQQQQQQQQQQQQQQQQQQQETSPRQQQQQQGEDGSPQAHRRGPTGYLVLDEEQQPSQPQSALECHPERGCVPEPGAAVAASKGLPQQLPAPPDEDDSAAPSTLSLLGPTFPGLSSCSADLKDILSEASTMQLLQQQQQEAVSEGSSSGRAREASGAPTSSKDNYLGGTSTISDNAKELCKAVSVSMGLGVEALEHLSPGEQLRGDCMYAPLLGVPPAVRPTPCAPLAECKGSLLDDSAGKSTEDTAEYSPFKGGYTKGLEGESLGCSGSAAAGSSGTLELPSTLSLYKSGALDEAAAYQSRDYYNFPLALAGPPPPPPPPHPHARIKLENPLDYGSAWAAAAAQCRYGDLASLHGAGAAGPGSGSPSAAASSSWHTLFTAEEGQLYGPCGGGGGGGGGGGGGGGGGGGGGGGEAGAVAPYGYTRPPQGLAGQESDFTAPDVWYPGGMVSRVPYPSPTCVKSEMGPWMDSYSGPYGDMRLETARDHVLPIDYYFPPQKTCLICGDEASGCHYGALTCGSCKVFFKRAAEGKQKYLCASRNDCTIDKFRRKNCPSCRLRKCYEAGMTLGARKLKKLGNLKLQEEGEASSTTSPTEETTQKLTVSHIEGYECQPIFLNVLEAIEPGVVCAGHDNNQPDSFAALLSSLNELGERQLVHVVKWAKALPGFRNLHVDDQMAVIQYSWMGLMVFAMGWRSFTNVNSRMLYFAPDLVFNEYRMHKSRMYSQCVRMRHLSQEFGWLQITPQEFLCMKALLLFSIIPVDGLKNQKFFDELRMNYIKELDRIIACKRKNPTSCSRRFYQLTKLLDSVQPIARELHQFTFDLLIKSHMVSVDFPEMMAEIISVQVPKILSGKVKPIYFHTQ
How it was run: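 Using qHTS, AR-UAS-bla GripTite HEK293 cells received compound, then R1881, and were cultured 16 h at 37C/5% CO2 before a 2 h room-temperature LiveBLAzer B/G FRET substrate step and fluorescence measurement.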

[18] = target: Androgen receptor (Homo sapiens) (UniProt P10275); assay: qHTS assay to identify small molecule agonists of the androgen receptor (AR) signaling pathway (AID 743036; active means well fitted activation curve with a large enough effect in the signal ratio in the repeat runs, with a control signal flat, not every such curve was filed as active; the % refers to the signal ratio)
How it was run: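 In this Tox21 qHTS, 2,000 HEK293 AR-bla cells per well were incubated with compounds for 16 h at 37C and 5% CO2. Fluorescence intensity was recorded 2 h after adding LiveBLAzer B/G FRET substrate at room temperature.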

[19] = target: Androgen receptor (Homo sapiens) (UniProt P10275); assay: qHTS assay to identify small molecule agonists of the androgen receptor (AR) signaling pathway using the MDA cell line (AID 743040; further: nearly all actives have a fitted effect of over 20% in size)
How it was run: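 Cells plated, 5 h at 37C/0% CO2; compound or DMSO pinned; 16 h at 37C; ONE-Glo added; luminescence measured after 30 min at room temperature. Reporter line: MDA-kb2 with MMTV-luciferase responsive to AR and GR.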

[20] = target: Androgen receptor (Homo sapiens) (UniProt P10275); assay: qHTS assay to identify small molecule antagonists of the androgen receptor (AR) signaling pathway using the MDA cell line (AID 743042; further: nearly all actives have a fitted effect of over 55% in size)
How it was run: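 Antagonist mode: compounds plus R1881 agonist added to MDA-kb2 AR-luc cells, incubated 16 h at 37C. Luciferase reporter luminescence quantified, with multiplexed CellTiter-Fluor readout for cell viability.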

Measured: Potency

CCC(=O)/C=C/C1C(C)=CCCC1(C)C (stereo not given)
not listed: [16] | [17] | [18] | [19] | [20]
inactive: all other assays above

O=C(Cl)c1cccc(C(=O)Cl)c1
not listed: [17] | [18] | [19] | [20]
inactive: all other assays above

CCN(CC)C(=O)Nc1ccc(OCC(O)CNC(C)(C)C)c(C(C)=O)c1 (stereo not given)
not listed: [14]
inactive: all other assays above

CC(N)=O
not listed: [15] | [17] | [18] | [19] | [20]
inactive: all other assays above

NC12CC3CC(CC(C3)C1)C2
not listed: [13] | [17] | [18] | [19] | [20]
inactive: all other assays above

CC1COC(=O)O1 (stereo not given)
inactive: all assays above

CCC[C@H](N[C@@H](C)C(=O)N1[C@H](C(=O)O)C[C@@H]2CCCC[C@@H]21)C(=O)OCC
not listed: [16] | [17] | [18] | [19] | [20]
inactive: all other assays above
